# Source: paper PMC8384837, “Expanding the binding specificity for RNA recognition by a PUF domain”
# How the values were obtained:
# Assay in all cases: yeast three-hybrid, YBZ-1, SC-Leu-His + 0.5 mM 3-AT, 4 days
# Settings in all cases: tags: N-Gal4 AD-HA kept; label: inside an RPR1-promoter hybrid RNA with tandem MS2 sites; ssRNA
# PUM1 PUF domain R4-AMA = PUM1 PUF domain R4-AMA (Homo sapiens, UniProt Q14671 828-1176, N971A;H972M;Q975A)
# In short: (§1)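 A centromeric plasmid in strain YBZ-1 co-expressed Pumilio-1 PUF domain libraries, randomized at the three base-contacting residues of each repeat, with matching RNA elements; the strain carries a LexA–MS2 coat fusion and a HIS3 reporter. After four days on SC-Leu (input) or SC-Leu-His + 0.5 mM 3-AT (selection), the repeat regions were PCR-amplified and Illumina-sequenced. The interaction score is the log change in variant frequency from input to selection, using log2 and a pseudocount of 1 where absent.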
# PUM1 PUF domain R5-KRM = PUM1 PUF domain R5-KRM (Homo sapiens, UniProt Q14671 828-1176, C1007K;Q1011M)
# In short: as §1
# PUM1 PUF domain R3-PWA = PUM1 PUF domain R3-PWA (Homo sapiens, UniProt Q14671 828-1176, C935P;R936W;Q939A)
# In short: as §1
# PUM1 PUF domain R8-KWC = PUM1 PUF domain R8-KWC (Homo sapiens, UniProt Q14671 828-1176, N1122K;Y1123W;Q1126C)
# In short: as §1
# PUM1 PUF domain R3-LWD = PUM1 PUF domain R3-LWD (Homo sapiens, UniProt Q14671 828-1176, C935L;R936W;Q939D)
# In short: as §1
# PUM1 PUF domain R3-RPV = PUM1 PUF domain R3-RPV (Homo sapiens, UniProt Q14671 828-1176, C935R;R936P;Q939V)
# In short: as §1
# PUM1 PUF domain R1-QYK = PUM1 PUF domain R1-QYK (Homo sapiens, UniProt Q14671 828-1176, S863Q;R864Y;Q867K)
# In short: as §1
# PUM1 PUF domain R5-SNS = PUM1 PUF domain R5-SNS (Homo sapiens, UniProt Q14671 828-1176, C1007S;R1008N;Q1011S)
# In short: as §1
# PUM1 PUF domain R4-FNH = PUM1 PUF domain R4-FNH (Homo sapiens, UniProt Q14671 828-1176, N971F;H972N;Q975H)
# In short: as §1
# PUM1 PUF domain R3-FQC = PUM1 PUF domain R3-FQC (Homo sapiens, UniProt Q14671 828-1176, C935F;R936Q;Q939C)
# In short: as §1
# PUM1 PUF domain R4-AMA, sequence (Q14671 828-1176 N971A/H972M/Q975A): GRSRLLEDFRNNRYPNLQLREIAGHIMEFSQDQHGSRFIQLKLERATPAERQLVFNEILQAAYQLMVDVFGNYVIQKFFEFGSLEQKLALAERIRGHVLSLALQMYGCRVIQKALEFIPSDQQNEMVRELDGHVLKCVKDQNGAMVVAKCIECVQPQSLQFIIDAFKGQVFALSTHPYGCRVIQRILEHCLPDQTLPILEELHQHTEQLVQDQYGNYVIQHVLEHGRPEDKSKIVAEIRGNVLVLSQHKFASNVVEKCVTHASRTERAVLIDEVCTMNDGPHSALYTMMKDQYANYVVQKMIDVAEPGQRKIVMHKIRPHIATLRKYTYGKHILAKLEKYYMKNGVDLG
# PUM1 PUF domain R3-PWA, sequence (Q14671 828-1176 C935P/R936W/Q939A): as the sequence (Q14671 828-1176 N971A/H972M/Q975A) above, with C108P, R109W, Q112A, A144N, M145H, A148Q counted along it
# PUM1 PUF domain R3-LWD, sequence (Q14671 828-1176 C935L/R936W/Q939D): as the sequence (Q14671 828-1176 N971A/H972M/Q975A) above, with C108L, R109W, Q112D, A144N, M145H, A148Q counted along it
# PUM1 PUF domain R5-KRM, sequence (Q14671 828-1176 C1007K/Q1011M): as the sequence (Q14671 828-1176 N971A/H972M/Q975A) above, with A144N, M145H, A148Q, C180K, Q184M counted along it
# PUM1 PUF domain R5-SNS, sequence (Q14671 828-1176 C1007S/R1008N/Q1011S): as the sequence (Q14671 828-1176 N971A/H972M/Q975A) above, with A144N, M145H, A148Q, C180S, R181N, Q184S counted along it
# PUM1 PUF domain R4-FNH, sequence (Q14671 828-1176 N971F/H972N/Q975H): as the sequence (Q14671 828-1176 N971A/H972M/Q975A) above, with A144F, M145N, A148H counted along it
# PUM1 PUF domain R8-KWC, sequence (Q14671 828-1176 N1122K/Y1123W/Q1126C): as the sequence (Q14671 828-1176 N971A/H972M/Q975A) above, with A144N, M145H, A148Q, N295K, Y296W, Q299C counted along it
# PUM1 PUF domain R3-FQC, sequence (Q14671 828-1176 C935F/R936Q/Q939C): as the sequence (Q14671 828-1176 N971A/H972M/Q975A) above, with C108F, R109Q, Q112C, A144N, M145H, A148Q counted along it
# PUM1 PUF domain R1-QYK, sequence (Q14671 828-1176 S863Q/R864Y/Q867K): as the sequence (Q14671 828-1176 N971A/H972M/Q975A) above, with S36Q, R37Y, Q40K, A144N, M145H, A148Q counted along it
# PUM1 PUF domain R3-RPV, sequence (Q14671 828-1176 C935R/R936P/Q939V): as the sequence (Q14671 828-1176 N971A/H972M/Q975A) above, with C108R, R109P, Q112V, A144N, M145H, A148Q counted along it
sequence,measurement,setting,value
GGCUAGAACUAGUGGAUCCCCCGGCGCCCGGCGGCUCGAGCCCGGGUAAGUGUAAAUAGUCUGCAUGCCGCCGGGCGCCAUGCCUGCAGGUCGACUCUAGAAAACAUG,binding signal,PUM1 PUF domain R4-AMA,2.2 log2 enrichment (interaction score)
same,binding signal,PUM1 PUF domain R5-KRM,2.19 log2 enrichment (interaction score)
same,binding signal,PUM1 PUF domain R3-PWA,4.48 log2 enrichment (interaction score)
GGCUAGAACUAGUGGAUCCCCCGGCGCCCGGCGGCUCGAGCCCGGGUAAGCGUAAAUAGUCUGCAUGCCGCCGGGCGCCAUGCCUGCAGGUCGACUCUAGAAAACAUG,binding signal,PUM1 PUF domain R8-KWC,4.87 log2 enrichment (interaction score)
GGCUAGAACUAGUGGAUCCCCCGGCGCCCGGCGGCUCGAGCCCGGGUAAGUGUAAUUAGUCUGCAUGCCGCCGGGCGCCAUGCCUGCAGGUCGACUCUAGAAAACAUG,binding signal,PUM1 PUF domain R3-LWD,1.73 log2 enrichment (interaction score)
same,binding signal,PUM1 PUF domain R3-RPV,2.55 log2 enrichment (interaction score)
same,binding signal,PUM1 PUF domain R3-PWA,2.19 log2 enrichment (interaction score)
GGCUAGAACUAGUGGAUCCCCCGGCGCCCGGCGGCUCGAGCCCGGGUAAGUGUACAUAGUCUGCAUGCCGCCGGGCGCCAUGCCUGCAGGUCGACUCUAGAAAACAUG,binding signal,PUM1 PUF domain R4-AMA,1.77 log2 enrichment (interaction score)
GGCUAGAACUAGUGGAUCCCCCGGCGCCCGGCGGCUCGAGCCCGGGUAAGUGUAAAUCGUCUGCAUGCCGCCGGGCGCCAUGCCUGCAGGUCGACUCUAGAAAACAUG,binding signal,PUM1 PUF domain R1-QYK,6.38 log2 enrichment (interaction score)
GGCUAGAACUAGUGGAUCCCCCGGCGCCCGGCGGCUCGAGCCCGGGUAAGUGUUAAUAGUCUGCAUGCCGCCGGGCGCCAUGCCUGCAGGUCGACUCUAGAAAACAUG,binding signal,PUM1 PUF domain R5-SNS,3.23 log2 enrichment (interaction score)
same,binding signal,PUM1 PUF domain R5-KRM,3.73 log2 enrichment (interaction score)
GGCUAGAACUAGUGGAUCCCCCGGCGCCCGGCGGCUCGAGCCCGGGUAAGUGUAUAUAGUCUGCAUGCCGCCGGGCGCCAUGCCUGCAGGUCGACUCUAGAAAACAUG,binding signal,PUM1 PUF domain R4-AMA,2.78 log2 enrichment (interaction score)
same,binding signal,PUM1 PUF domain R4-FNH,5.93 log2 enrichment (interaction score)
GGCUAGAACUAGUGGAUCCCCCGGCGCCCGGCGGCUCGAGCCCGGGUAAGUGUAAGUAGUCUGCAUGCCGCCGGGCGCCAUGCCUGCAGGUCGACUCUAGAAAACAUG,binding signal,PUM1 PUF domain R3-LWD,4.02 log2 enrichment (interaction score)
same,binding signal,PUM1 PUF domain R3-FQC,3.36 log2 enrichment (interaction score)
same,binding signal,PUM1 PUF domain R3-PWA,0.42 log2 enrichment (interaction score)
